Test results from PubChem BioAssay (NCI).
This is part of a sample that, as a whole, favours compounds with a hit. Of some 79,000 tested, about 15% had one in any assay. Cut-off read from the data, not from the text of the source: active = growth inhibition above about 70%; inactive = the rest.

Experiments:
[1] = NCI Yeast Anticancer Drug Screen. Data for the rad50 strain (AID 155);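 note: 0% = growth of vehicle-only cultures of the same strain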; details: S. cerevisiae rad50 strain growth inhibition; at 50.0 µM; active compounds read high
In short: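 Genetically altered yeast (DNA repair pathway); compound treatment; growth inhibition vs vehicle ctrl.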

[2] = NCI Yeast Anticancer Drug Screen. Data for the mec2-1 strain (AID 157); details: S. cerevisiae mec2-1 strain, at 50.0 µM, active compounds read high
In short: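 Strain: mec2-1 (DNA repair/cell cycle alteration). Compound exposure, then growth measured; inhibition expressed relative to vehicle.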

[3] = NCI Yeast Anticancer Drug Screen. Data for the sgs1 mgt1 strain (AID 161);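 note: 0% = growth of cultures given vehicle only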; details: S. cerevisiae sgs1 mgt1 strain, at 50.0 µM, active compounds read high
In short: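 Inhibition of yeast growth, normalised to vehicle-treated controls, is reported for a strain bearing genetic alterations in DNA damage repair.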

[4] = NCI Yeast Anticancer Drug Screen. Data for the cln2 rad14 strain (AID 165);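 note: 0% = growth equal to vehicle treated cultures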; details: S. cerevisiae cln2 rad14 strain, at 50.0 µM, active compounds read high
In short: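 Compounds are applied to the cln2 rad14 yeast strain, and growth is then compared with that of vehicle-treated cultures to give inhibition.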

[5] = NCI Yeast Anticancer Drug Screen. Data for the bub3 strain (AID 167); details: S. cerevisiae bub3 mutant strain, at 50.0 µM, active compounds read high
In short: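 Yeast carrying a defined mutation is treated with each compound, and growth is compared with that of vehicle-exposed cells to give inhibition.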

[6] = NCI Yeast Anticancer Drug Screen. Data for the mlh1 rad18 strain (AID 175); details: S. cerevisiae mlh1 rad18 strain growth inhibition; at 50.0 µM; active compounds read high
In short: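 Read-out is yeast growth inhibition, calculated against vehicle-only controls. The compound was applied to a strain engineered with DNA damage repair alterations.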

Measured: growth inhibition

CCCCOC(=O)c1ccc(NC(=O)CCl)cc1
inactive: [1] 28.6% | [2] 18.8% | [3] 43.1% | [4] 12.5% | [5] 13.8% | [6] 43.4%

CN(C(=S)S(=O)(=O)C12CC3CC(CC(C3)C1)C2)c1ccccc1
inactive: [1] 28.8% | [2] 4.7% | [3] 4.35% | [4] -11.5% | [5] 17.5% | [6] -24.9%

CSCCC(NC(=O)C(Cl)Cl)C(=O)O (configuration not stated)
inactive: [1] -31.6% | [2] -3% | [3] -4.1% | [4] -49% | [5] 17% | [6] 3.4%

C=C1C(=O)C2CCC1C2 (configuration not stated)
inactive: [1] 32.4% | [2] -24.6% | [3] 23.8% | [4] -3.2% | [5] 7.8% | [6] 8.25%

NC(CO)(CO)c1ccccc1
inactive: [1] 34.4% | [2] 13.1% | [3] 10.5% | [4] 20% | [5] 17.5% | [6] 29.9%

Cc1cc(CO)c(O)c(CO)c1
inactive: [1] 8.15% | [2] -10.4% | [3] 0.1% | [4] -5.05% | [5] -10.5% | [6] 0.85%

Cc1cc(C)cc(OCC(=O)O)c1
inactive: [1] 16.6% | [2] 10.2% | [3] -10.6% | [4] -41% | [5] -4.45% | [6] 3.4%

Cc1ccc(NCN2C(=O)c3ccccc3C2=O)c(C)n1
inactive: [1] 4.7% | [2] -28.4% | [3] 8.05% | [4] 11.3% | [5] 7% | [6] -0.65%

CC1CC2C3CCC4=CC(=O)CCC4(C)C3CCC2(C)C1(O)C(=O)CO (configuration not stated)
inactive: [1] 2% | [2] -0.8% | [3] 9.1% | [4] -44% | [5] -14.3% | [6] -0.55%

O=C1Nc2ccccc2/C1=C\c1ccccc1O
inactive: [1] 25.2% | [2] -1.75% | [3] 12.2% | [4] 6.8% | [5] 17.4% | [6] 23.4%

COc1ccc2c(Cl)cc(NC(=O)Nc3c(C)cccc3C)nc2c1
inactive: [1] 5.8% | [2] 1.15% | [3] 13.9% | [4] 6.65% | [5] 21.1% | [6] 7.2%

CC(CO)(CO)C(=O)O
inactive: [1] 4.35% | [2] -31.4% | [3] -11.6% | [4] 21.3% | [5] -14% | [6] 10.1%

O=C(CCl)Nc1ccccc1SCc1cc(Cl)cc2c1OCOC2
inactive: [1] -5.7% | [2] -16.4% | [3] 21.6% | [4] 22.9% | [5] 13.6% | [6] -8.9%

C=COC(=O)CCOCC(CC)CCCC (configuration not stated)
inactive: [1] -6.1% | [2] -15.1% | [3] 8.95% | [4] -6.2% | [5] -4.55% | [6] -6.55%

CCOC(C=O)OCC
inactive: [1] 0.6% | [2] 6% | [3] 4.35% | [4] -9% | [5] -4.3% | [6] -10.9%

CCCC1OC(c2ccco2)OCC1CC (configuration not stated)
inactive: [1] 30.8% | [2] -2.15% | [3] 18.6% | [4] -27.8% | [5] -0.05% | [6] 27.1%

O=C(O)c1cccc(-n2ncc(Cl)c(Cl)c2=O)c1
inactive: [1] 8.4% | [2] -0.95% | [3] 19.2% | [4] 19% | [5] 21.4% | [6] 19.6%

COc1cc(C(=O)O)c(O)c(C(C)(C)C)c1
inactive: [1] 19.4% | [2] 4.25% | [3] 17.9% | [4] -2.45% | [5] 5.4% | [6] 8.5%

CCOC(=N)CC(=O)Nc1cccc(C)c1Cl
inactive: [1] -2.85% | [2] -14.1% | [3] -11.4% | [4] 18.6% | [5] 8.5% | [6] -3.3%

CC(O)C(F)(F)C(F)(F)C(F)(F)F (configuration not stated)
inactive: [1] 7.8% | [2] -16.6% | [3] 19.9% | [4] -2.1% | [5] -2.7% | [6] 20.8%

CN=S(=O)(OCCCCCOS(=O)(=NC)c1ccc(C)cc1)c1ccc(C)cc1 (configuration not stated)
inactive: [1] 3.75% | [2] -33.8% | [3] -22.9% | [4] -43.4% | [5] -41.3% | [6] -34.9%

O=c1cc(Cl)nc2ccccn12
inactive: [1] 18.6% | [2] -1.1% | [3] -11% | [4] -52.3% | [5] -3.85% | [6] 4.5%
